Test results as given in PubChem BioAssay (NCATS).
Values without a mark were called inactive. The source made the active and inactive calls. The call rests on the fitted dose curve; in most records, active means well fitted curve in the direction sought with a large enough effect; inconclusive means small, poorly fitted or top-dose-only effect, or another doubt; inactive means no such curve, though single readings can be large or run the other way.

Assay: Cellular Toxicity (caspase-3) MRC-5 (AID 659)
Conditions: MRC-5 cells, luminescence, normalized: DMSO 0%, 10 µM staurosporine 100%; series mostly up to 91.7 µM; caspase-3 activation: at the top concentration
Source text: NIH Chemical Genomics Center [NCGC]
NIH Molecular Libraries Screening Centers Network [MLSCN]
National Institutes of Environmental Health Sciences [NIEHS]
National Toxicology Program [NTP]
We have developed a 1536-well cell-based assay for quantitative high throughput screening (qHTS) against a number of cell lines to determine in vitro caspase 3/7 activity of small molecules. This particular assay uses the MRC-5 cell line which is derived from human normal lung fibroblasts.
NCGC Assay Protocol Summary:
The Caspase-Glo 3/7 assay (Promega) is a homogeneous method to measure caspase-3 and caspase-7 activities in cultured cells. The quantitation of caspase 3/7 activity is based on the cleavage of a peptide-aminoluciferin substrate. After caspase cleaves the substrate the free aminoluciferin is liberated and serves as the substrate of luciferase, which generates the light. The luminescent signal is proportional to amount of caspase 3/7 activity present.
Using the Caspase-Glo 3/7 assay, the amount of caspase 3/7 activity was measured in the MRC-5 line with complete culture medium following compound treatment for 16 hours. The assay was performed in opaque white 1536-well plates. In the screen, tamoxifen and staurosporine were used as positive controls. Library compounds were measured for their ability to cause the activation of caspase 3/7 in the cell line, as reflected by an increase in luminescence signal, in a concentration-dependent manner. Data were normalized to the controls for basal activity (DMSO only) and 100% stimulation (10 uM staurosporine). AC50 values were determined from concentration-response data modeled with the standard Hill equation.
qHTS protocol for caspase 3/7 assay in MRC-5 cells
[Step] [Parameter] [Value] [Description]
1. Reagent; 5 uL; 1500 MRC-5 cells/well
2. Time; 5 hr; 37 °C incubation
4. Controls; 23 nL; Tamoxifen 0.23 uM to 100 uM & staurosporine 1.4 pM to 100 uM
5. Time; 16 hr; 37 °C incubation
6. Reagent; 5 uL; Caspase-Glo 3/7 reagent
7. Time; 1 hr; Room Temperature
8. Detection; Luminescence; Viewlux plate reader
Keywords: caspase 3/7, apoptosis, MRC-5 cell line, luminescence, NTPHTS, NTPHTS_NCGC, NIEHS, EPA, DSSTox, MLSMR, MLSCN, NIH Roadmap, qHTS, NCGC

Compared with `CN(C)CCC(c1ccc(Cl)cc1)c1ccccn1` (configuration not stated), `c1cnc2c(c1)ccc1cccnc12` is lower in “caspase-3 activation” value: 1.29% for the first, -1.24% for the second.

First: Nc1ccc(O)c(C(=O)O)c1
Second: Nc1ccc(O)c([N+](=O)[O-])c1
The “caspase-3 activation” value of the first is lower: -0.0312% for the first, 0.671% for the second.

First: Nc1nc2ccc([N+](=O)[O-])cc2s1
Second: Nc1ccc([N+](=O)[O-])cc1O
The “caspase-3 activation” value of the first is lower: -2.51% for the first, -0.156% for the second.

First: Oc1ccccc1O
Second: S=c1[nH]c2ccccc2s1
The “caspase-3 activation” value of the first is higher: 1.08% for the first, -0.274% for the second.

Going from `CCCCCCCCCCCCCCCCCC(=O)O` to `COc1cc(CNC(=O)CCCC/C=C/C(C)C)ccc1O`, the “caspase-3 activation” value rises from 0.88% to 1.96%.

Compared with `CN1CCC[C@H]1c1cccnc1`, `C#C[C@]1(O)CC[C@H]2[C@@H]3CCc4cc(O)ccc4[C@H]3CC[C@@]21C` is lower in “caspase-3 activation” value: 1.16% for the first, -0.0721% for the second.

Going from `O=C(O)/C=C\C(=O)O` to `O=C(O)c1cc(O)c(O)c(O)c1`, the “caspase-3 activation” value falls from -1.96% to -4.12%.

Going from `O=c1cc(-c2ccccc2)oc2ccccc12` to `c1ccc2sc(SSc3nc4ccccc4s3)nc2c1`, the “caspase-3 activation” value rises from -3.83% to 3.13%.

Going from `CN(C)c1ccc(N=NS(=O)(=O)O)cc1` to `CC(C)NCC(O)COc1cccc2ccccc12` (configuration not stated), the “caspase-3 activation” value rises from -2.88% to 1.47%.

Going from `NCCO` to `CC1(C)S[C@@H]2[C@H](NC(=O)[C@H](N)c3ccccc3)C(=O)N2[C@H]1C(=O)O`, the “caspase-3 activation” value rises from -0.988% to -0.259%.

For `O=C1CN(/N=C/c2ccc([N+](=O)[O-])o2)C(=O)N1`, the “caspase-3 activation” value was 0.0515%.

With `CCCOC(=O)c1ccc(O)cc1` the outcome was “inactive”.
